Our source for the differential viability (reversal) and viability values is PubChem BioAssay.

Calls of active or inactive are those of the source.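 The calls were made as follows: active = viability loss from added drug above about 55%, and viability with drug at most 40%, in both replicates (limit read from the data, passing the limit was not always enough); inconclusive = both conditions met in only one replicate; inactive = neither replicate meets both conditions.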

One assay in a line: reversal of MRP1-mediated doxorubicin resistance, pilot screen, H69AR cells, doxorubicin co-treatment (AID 601). Particulars: H69AR cells + 2 uM doxorubicin, CellTiter-Glo, 72 h; at 10 µM; stronger effect = higher value.
Turning to `COCCCNC(=O)c1ccc(CS(=O)(=O)c2ccc(OC)cc2)o1`, the differential viability (reversal) was 4.5% (inactive).
The same measure, in the same setting: the result for `O=C(c1ccc(CSCc2ccccc2F)o1)N1CCN(c2ccc(N3CCOCC3)nn2)CC1` reads -5.4% (inactive).
The same measure, in the same setting: the value for `COCCOC(=O)c1[nH]c2c(c1C)C(=O)CC(c1ccco1)C2` (stereo not given) was -37.2% (inactive); that for `CCOC(=O)CSc1nnc(Cn2c(=O)sc3ccccc32)n1C` was 11.1% (inactive).
The same measure, in the same setting: the result for `CCCC(=O)C1=C(N(C)c2ccccc2)CC(C)(C)C(C(=O)OC)C1=O` (stereo not given) reads 1.22% (inactive); that for `CC1(C)CC(=O)N(CC(=O)NCc2ccccc2)c2ccccc2S1(=O)=O`, -8.55% (inactive).
In the case of `CCOc1cc(C2NC(=O)NC(O)(C(F)(F)F)C2C(=O)c2ccccc2)ccc1OC` (stereo not given), the differential viability (reversal) is 5.23% (inactive).
Regarding `Cn1c(C(=O)NCCN2CCN(c3ccccc3F)CC2)cc2c(=O)n(C)c3ccccc3c21`, the differential viability (reversal) was -2.84% (inactive).
Still for that read-out and setting: the value for `Cc1cc2ccccc2n1CCNC(=O)C1CC1` was -5.55% (inactive); that for `Cc1cccc(NC(=O)CS(=O)(=O)c2cn(C)c3ccccc23)c1` was -1.36% (inactive).
The same measure, in the same setting: the value for `COc1nnc(-c2ccc(C)c(S(=O)(=O)NCCO)c2)c2ccccc12` was -2.42% (inactive); that for `COc1ccc(-c2cnc(SCC(=O)Nc3ccc4c(c3)OCO4)n2Cc2ccco2)cc1` was -9.64% (inactive); that for `Cn1cnc2cc(NC(=O)c3ccc(Cl)cc3)ccc21` was -2.15% (inactive).
Still for that read-out and setting: the value for `CC1CCc2nn(CC(=O)Nc3ccc(F)cc3F)cc2C1` (stereo not given) was 14.7% (inactive).
Regarding `Cc1ccc(-c2noc(CN3CCN(c4ccccc4F)CC3)n2)cc1`, the differential viability (reversal) is -3.02% (inactive).
On the same count and under the same terms, the value for `Cc1ccc(NC(=O)c2cc(-c3ccc(C)o3)nc3ccccc23)nc1` was -0.595% (inactive); that for `Cc1nnc(N2C(=O)C(O)=C(C(=O)c3ccco3)C2c2ccc(F)cc2)s1` (stereo not given) was 8.77% (inactive).
The same measure, in the same setting: the value for `COc1ccccc1N(CC(=O)Nc1cccnc1)S(C)(=O)=O` was 1.5% (inactive); that for `CCCc1cc(C(=O)Nc2ccccc2SC)no1` was -3.34% (inactive); that for `O=C(CSc1nc2c(c(=O)n1-c1ccc(F)cc1)SCC2)NCC1CCCO1` (stereo not given) was 12% (inactive).
Take `COc1ccc(-c2nc(C)c(C(C)=O)n2O)cc1OC`: the differential viability (reversal) is 9.6% (inactive).
Still for that read-out and setting: the value for `C=CCOC(=O)COc1ccc2c(C)c(C)c(=O)oc2c1C` was 19.5% (inactive); that for `CN(C)CCCNC(=O)CCC1CCCCC1` was 9.09% (inactive); that for `CC(C)(O)C#Cc1ccc(C(=O)N2CCN(C(=O)c3ccco3)CC2)cc1` was 8.95% (inactive).
On the same count and under the same terms, the value for `Nc1cccc2c1C(=O)N(c1ccccc1)C2=O` was 14.7% (inactive); that for `COc1ccc(N2CCN(CCNC(=O)CCS(=O)(=O)c3cccc4nsnc34)CC2)cc1` was 11.1% (inactive).
Take `CCOC(=O)CCc1c(C)nc2cc(-c3ccc(F)cc3)[nH]n2c1=O`: the differential viability (reversal) was 8.37% (inactive).
The same measure, in the same setting: the value for `O=C1CC(c2cccnc2)c2cc3c(cc2N1)OCO3` (stereo not given) was 18.4% (inactive); that for `COc1ccccc1CNC(=O)C1CCCN(S(=O)(=O)c2cccc3cccnc23)C1` (stereo not given) was -0.39% (inactive).
Regarding `Oc1c(C(c2ccccc2)N2CCc3ccccc3C2)sc2ncnn12` (stereo not given), the differential viability (reversal) is -0.02% (inactive).
In the case of `O=C(NCCc1c[nH]c2ccccc12)c1cnc2n(c1=O)CCS2`, the differential viability (reversal) was -5.14% (inactive).
In the case of `CC(NC(=O)c1cc2c(=O)n(C)c3ccccc3c2n1C)c1ccc2c(c1)OCCO2` (stereo not given), the differential viability (reversal) was -20.9% (inactive).
Take `CCOC(=O)c1ccc(-n2c(C)nc3c(cnn3-c3ccccc3C)c2=O)cc1`: the differential viability (reversal) is -3.79% (inactive).
On to `COc1ccc(CCNC(=O)CSc2nnnn2-c2ccccc2OC)cc1OC`, for which the differential viability (reversal) is 0.99% (inactive).
As for `CCCSc1nnc(N2C(=O)CC(c3ccsc3)C3=C2CCCC3=O)s1` (stereo not given), the differential viability (reversal) is 0.73% (inactive).
For the compound `COC(=O)Cn1c(=O)c2c(nc3n2CC(C)CN3c2ccc(C)c(C)c2)n(C)c1=O` (stereo not given), the differential viability (reversal) is 15.8% (inactive).
Still for that read-out and setting: the result for `O=C(Nc1cccnc1)Nc1ccccn1` reads 9.92% (inactive); that for `CCn1cc(C(=O)NCc2ccccc2OC)c(=O)c2cc(S(=O)(=O)N(C)C)ccc21`, 9.22% (inactive); that for `CC1CCN(c2oc(-c3ccccc3F)nc2C#N)CC1`, 7.56% (inactive).
On to `Clc1ccc(Nc2ncnc3c2cnn3-c2ccccc2)cc1`, for which the differential viability (reversal) was 7.29% (inactive).

The assay is the same for the next values; noted with them: H69AR cells + 2 uM doxorubicin, CellTiter-Glo, 72 h; measured here: viability with 2 uM doxorubicin; at 10 µM; stronger effect = lower value.
What is called viability is a read-out of living cells in per cent, often relative to untreated cells. For the compound `COCCCNC(=O)c1ccc(CS(=O)(=O)c2ccc(OC)cc2)o1`, the viability amounted to 87.1%.
With `O=C(c1ccc(CSCc2ccccc2F)o1)N1CCN(c2ccc(N3CCOCC3)nn2)CC1`, the viability is 85%.
The same measure, in the same setting: the result for `COCCOC(=O)c1[nH]c2c(c1C)C(=O)CC(c1ccco1)C2` (stereo not given) reads 60.9%; that for `CCOC(=O)CSc1nnc(Cn2c(=O)sc3ccccc32)n1C`, 85.5%; that for `CCCC(=O)C1=C(N(C)c2ccccc2)CC(C)(C)C(C(=O)OC)C1=O` (stereo not given), 93.2%.
Same read-out and setting: the result for `CC1(C)CC(=O)N(CC(=O)NCc2ccccc2)c2ccccc2S1(=O)=O` reads 101%; that for `CCOc1cc(C2NC(=O)NC(O)(C(F)(F)F)C2C(=O)c2ccccc2)ccc1OC` (stereo not given), 96.6%; that for `Cn1c(C(=O)NCCN2CCN(c3ccccc3F)CC2)cc2c(=O)n(C)c3ccccc3c21`, 72.5%.
The same measure, in the same setting: the result for `Cc1cc2ccccc2n1CCNC(=O)C1CC1` reads 93.6%; that for `Cc1cccc(NC(=O)CS(=O)(=O)c2cn(C)c3ccccc23)c1`, 92%.
Turning to `COc1nnc(-c2ccc(C)c(S(=O)(=O)NCCO)c2)c2ccccc12`, the viability stood at 90.3%.
As to `COc1ccc(-c2cnc(SCC(=O)Nc3ccc4c(c3)OCO4)n2Cc2ccco2)cc1`, the viability is 93.1%.
Still for that read-out and setting: the value for `Cn1cnc2cc(NC(=O)c3ccc(Cl)cc3)ccc21` was 95.2%; that for `CC1CCc2nn(CC(=O)Nc3ccc(F)cc3F)cc2C1` (stereo not given) was 89.5%; that for `Cc1ccc(-c2noc(CN3CCN(c4ccccc4F)CC3)n2)cc1` was 95.5%.
For the compound `Cc1ccc(NC(=O)c2cc(-c3ccc(C)o3)nc3ccccc23)nc1`, the viability turned out to be 5.45%.
On the same count and under the same terms, the result for `Cc1nnc(N2C(=O)C(O)=C(C(=O)c3ccco3)C2c2ccc(F)cc2)s1` (stereo not given) reads 90.9%.
`COc1ccccc1N(CC(=O)Nc1cccnc1)S(C)(=O)=O`: the viability amounted to 87.8%.
`CCCc1cc(C(=O)Nc2ccccc2SC)no1`: the viability is 84.4%.
In the case of `O=C(CSc1nc2c(c(=O)n1-c1ccc(F)cc1)SCC2)NCC1CCCO1` (stereo not given), the viability was 92.6%.
The same measure, in the same setting: the value for `COc1ccc(-c2nc(C)c(C(C)=O)n2O)cc1OC` was 85.3%; that for `C=CCOC(=O)COc1ccc2c(C)c(C)c(=O)oc2c1C` was 106%; that for `CN(C)CCCNC(=O)CCC1CCCCC1` was 84.9%.
Same read-out and setting: the value for `CC(C)(O)C#Cc1ccc(C(=O)N2CCN(C(=O)c3ccco3)CC2)cc1` was 87.9%.
On to `Nc1cccc2c1C(=O)N(c1ccccc1)C2=O`, for which the viability is 84.1%.
`COc1ccc(N2CCN(CCNC(=O)CCS(=O)(=O)c3cccc4nsnc34)CC2)cc1`: the viability stood at 91.6%.
On the same count and under the same terms, the value for `CCOC(=O)CCc1c(C)nc2cc(-c3ccc(F)cc3)[nH]n2c1=O` was 92.2%.
Turning to `O=C1CC(c2cccnc2)c2cc3c(cc2N1)OCO3` (stereo not given), the viability is 85.7%.
Consider `COc1ccccc1CNC(=O)C1CCCN(S(=O)(=O)c2cccc3cccnc23)C1` (stereo not given), for which the viability was determined as 92.3%.
The same measure, in the same setting: the result for `Oc1c(C(c2ccccc2)N2CCc3ccccc3C2)sc2ncnn12` (stereo not given) reads 85.1%.
The same measure, in the same setting: the value for `O=C(NCCc1c[nH]c2ccccc12)c1cnc2n(c1=O)CCS2` was 87.1%.
On the same count and under the same terms, the value for `CC(NC(=O)c1cc2c(=O)n(C)c3ccccc3c2n1C)c1ccc2c(c1)OCCO2` (stereo not given) was 63.6%.
In the case of `CCOC(=O)c1ccc(-n2c(C)nc3c(cnn3-c3ccccc3C)c2=O)cc1`, the viability came to 102%.
`COc1ccc(CCNC(=O)CSc2nnnn2-c2ccccc2OC)cc1OC`: the viability came to 89.1%.
Regarding `CCCSc1nnc(N2C(=O)CC(c3ccsc3)C3=C2CCCC3=O)s1` (stereo not given), the viability is 91.9%.
Consider `COC(=O)Cn1c(=O)c2c(nc3n2CC(C)CN3c2ccc(C)c(C)c2)n(C)c1=O` (stereo not given), for which the viability is 69.7%.
Same read-out and setting: the value for `O=C(Nc1cccnc1)Nc1ccccn1` was 87%.
In the case of `CCn1cc(C(=O)NCc2ccccc2OC)c(=O)c2cc(S(=O)(=O)N(C)C)ccc21`, the viability is 68.4%.
Still for that read-out and setting: the result for `CC1CCN(c2oc(-c3ccccc3F)nc2C#N)CC1` reads 84.5%; that for `Clc1ccc(Nc2ncnc3c2cnn3-c2ccccc2)cc1`, 71.4%.
